# Results reported in publication PMC4336329 (PLoS ONE, 2015).
# About 14,000 (4.5%) of roughly 310,000 compounds showed an effect of 50% or more. The effect is printed as a negative number. The full list was thinned out, with strong results kept by preference.
# Target: human ether-à-go-go-related gene (hERG) potassium channel (human, UniProt Q12809)
# Assay: primary screen, population patch clamp on CHO cells stably expressing hERG; higher = less effect of the substance
# 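Also: peak tail current of the secondary pulse compared with the same well before compound.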
# human ether-à-go-go-related gene (hERG) potassium channel, sequence (Q12809 whole entry, looked up): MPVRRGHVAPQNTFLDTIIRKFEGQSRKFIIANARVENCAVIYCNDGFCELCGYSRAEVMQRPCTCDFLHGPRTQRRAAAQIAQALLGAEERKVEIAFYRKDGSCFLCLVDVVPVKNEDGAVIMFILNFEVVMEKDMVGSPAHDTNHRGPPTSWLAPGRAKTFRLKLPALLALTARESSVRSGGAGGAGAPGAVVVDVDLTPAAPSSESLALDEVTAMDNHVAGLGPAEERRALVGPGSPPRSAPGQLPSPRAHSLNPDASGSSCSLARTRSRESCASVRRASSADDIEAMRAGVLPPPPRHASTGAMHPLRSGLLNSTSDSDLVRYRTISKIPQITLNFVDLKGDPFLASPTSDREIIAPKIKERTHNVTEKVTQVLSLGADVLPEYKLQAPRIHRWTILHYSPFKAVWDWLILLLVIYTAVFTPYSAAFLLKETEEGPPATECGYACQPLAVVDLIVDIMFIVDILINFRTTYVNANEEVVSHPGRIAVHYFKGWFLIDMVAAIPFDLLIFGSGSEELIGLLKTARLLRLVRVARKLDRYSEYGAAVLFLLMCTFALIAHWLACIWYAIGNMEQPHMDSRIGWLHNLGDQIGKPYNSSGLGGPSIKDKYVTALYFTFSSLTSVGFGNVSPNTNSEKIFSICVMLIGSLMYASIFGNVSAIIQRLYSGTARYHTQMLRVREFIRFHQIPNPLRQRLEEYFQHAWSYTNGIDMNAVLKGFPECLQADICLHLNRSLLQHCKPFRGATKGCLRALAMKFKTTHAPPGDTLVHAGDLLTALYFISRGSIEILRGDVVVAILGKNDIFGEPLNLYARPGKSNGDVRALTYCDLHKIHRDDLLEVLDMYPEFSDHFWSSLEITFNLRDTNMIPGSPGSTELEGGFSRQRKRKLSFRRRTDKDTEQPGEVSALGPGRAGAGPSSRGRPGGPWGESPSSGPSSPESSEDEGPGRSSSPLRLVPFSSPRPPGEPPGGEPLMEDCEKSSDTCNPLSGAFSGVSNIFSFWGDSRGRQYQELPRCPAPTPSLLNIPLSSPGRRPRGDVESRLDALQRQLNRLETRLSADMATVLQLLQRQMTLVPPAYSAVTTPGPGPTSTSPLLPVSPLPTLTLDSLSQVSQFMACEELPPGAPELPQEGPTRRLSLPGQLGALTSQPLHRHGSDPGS
row,Compound,"hERG current change (%, negative = inhibition) at 10uM [%]"
1,CC(C)c1ccc(/C=C(\NC(=O)c2ccccc2)C(=O)NCCCn2ccnc2)cc1,-78.2
2,CCOc1ccc(OCC)c(NC(=O)C2CCN(S(=O)(=O)c3cccnc3)CC2)c1,-29.9
3,CCC(=O)OCc1cc2cccc(C)c2[nH]c1=O,-1.03
4,O=C(NNc1nc(-c2ccccc2)cs1)c1cccs1,10.7
5,CCn1cc(C(=O)OC)c(=O)c2cc(S(=O)(=O)N(C)C3CCCCC3)ccc21,-28.4
6,CC(C)NS(=O)(=O)c1ccc(CCC(=O)N2CCc3ccccc3C2)cc1,-11.9
7,COc1ccc(CCC(C)NCC(C)c2ccccc2)cc1 (stereo not drawn),-48.3
8,Cc1ccc(Oc2nnc(-c3cccs3)c3ccccc23)cc1,-0.00742
9,O=C(c1ccco1)N1CCN(C(c2ccccc2Cl)c2nnnn2Cc2cccs2)CC1 (stereo not drawn),-56.2
10,Cc1cc(C)c(-n2c(C)cc(/C=C3/NC(=O)NC3=O)c2C)c(C)c1,-9.75
11,NS(=O)(=O)c1cccc(C(=O)NC2CCSc3ccccc32)c1 (stereo not drawn),7.91
12,O=C(O)Cn1nnc2ccccc21,-3.4
13,Cc1cc(C(=O)Nc2ncn[nH]2)ccc1[N+](=O)[O-],26.3
14,Cc1c(NS(=O)(=O)c2ccc(NC3CCCC3)c([N+](=O)[O-])c2)c(=O)n(-c2ccccc2)n1C,-19.7
15,Cc1ccc(-c2nnc(-c3cc(C)on3)o2)cc1,19.6
16,Fc1ccc(-c2oncc2-c2nnnn2-c2ccccc2)cc1F,-15.4
17,COCCNC(=O)c1ccc(CS(=O)(=O)c2ccc(OC)cc2)o1,-0.154
18,Cc1csc2ncnc(NCCc3ccccn3)c12,-22.4
19,OCCN1CCN(c2ncnc3scc(-c4ccc(F)cc4)c23)CC1,-22.1
20,O=c1c2ccccc2ncn1-c1ccccc1[N+](=O)[O-],11.9
21,COc1ccccc1N1CCN(C(=O)C2CC2)CC1,20
22,O=[N+]([O-])c1cccc(Cl)c1NCCNc1ncc(C(F)(F)F)cc1Cl,15.6
23,O=C(NCc1ccccc1)C1CCN(S(=O)(=O)c2cc([N+](=O)[O-])ccc2Cl)CC1,-7.61
24,CC(C)c1csc(CN2CCN(CCc3ccccc3)C(CCO)C2)n1 (stereo not drawn),-76

row,Compound,"hERG current change (%, negative = inhibition) at 10uM [%]"
1,C#Cc1ccc([C@@H]2C=C(C(=O)N3CCN(Cc4ccccc4)CC3)O[C@H](OCCCCO)C2)cc1,-56
2,Cc1cc2nc(-c3ccc(SCC(=O)N4CCN(C(=O)c5ccco5)CC4)nc3)[nH]c2cc1C,2.64
3,CCOC(=O)c1cnn(-c2ccccc2)c1-n1cccc1,-8.27
4,COc1cccc(NC(=O)COC(=O)c2ccccc2F)c1,13.8
5,CCOC(=O)C1C(c2ccccc2O)NC(=O)NC1(O)C(F)(F)F (stereo not drawn),16.9
6,COc1cc(CCc2ccc3c(c2)OCO3)oc(=O)c1,4.95
7,O=C(N/N=C/c1ccc(Br)s1)c1cccc([N+](=O)[O-])c1,12.2
8,CC(NC(=O)CSc1nc2ccc(N)cc2s1)c1ccccc1 (stereo not drawn),32
9,C/C(=N/OCc1ccc(Br)cc1)c1ccccn1,6.29
10,N#C/C(=C/c1ccc(F)cc1)S(=O)(=O)c1ccccc1,21.3
11,Cc1cccc(NC(=O)c2ccc(C)c(S(=O)(=O)N3CCCCC3)c2)n1,-36.7
12,COc1ccc(CN2CCN(Cc3ccccc3F)CC2)cc1.O=C(O)C(=O)O,-43.2
13,CN(C(=O)CS(=O)(=O)c1cn(CC(=O)N2CCOCC2)c2ccccc12)c1ccccc1,0.304
14,C=CCN1CCN(C(=O)c2oc3ccccc3c2C)CC1,-0.434
15,COc1cc(C(=O)NCCN2CCCC2)cc(OC)c1OC.Cl,9.26
16,Cc1ccc(NC(=O)Cn2c(=O)n(CCC(=O)NC3CCN(Cc4ccccc4)CC3)c(=O)c3ccccc32)cc1,-1.53
17,CCn1c(-c2ccco2)n[nH]c1=S,12
18,CCCN1CCN(C(=O)CCc2nnc3ccc(N4CCN(c5cccc(OC)c5)CC4)nn23)CC1,-54.9
19,CO/N=C/c1ccc(N2CCN(C(=O)c3ccc(C)cc3)CC2)c([N+](=O)[O-])c1,-74.9
20,CCc1ccc2[nH]c(=O)c(CN(CCN3CCOCC3)C(=O)Nc3ccccc3F)cc2c1,-23.1
21,NC(=O)c1ccccc1NC(=O)CN1CCOCC1,7.22
22,CC(=O)c1ccc(N2CCN(C(=O)/C=C/c3ccc(S(=O)(=O)N4CCOCC4)cc3)CC2)cc1,-30.3
23,COc1ccc(N=Cc2c(O)[nH]c3ccccc23)cc1,0.417
24,O=C(Nc1ccc(C(=O)N2CCN(c3ccccc3)CC2)cc1)C1=CSCCO1,-39.8

row,Compound,"hERG current change (%, negative = inhibition) at 10uM [%]"
1,Cc1cc(C(=O)CSc2nc(N)cc(N)n2)c(C)n1-c1cccc(C(F)(F)F)c1,-64.4
2,COc1cc2c(cc1OC)CN(C(=O)COc1ccc(C#N)cc1)CC2,-63.4
3,CCOC(=O)C1(CCOc2ccccc2)CCN(Cc2ccc(C)o2)CC1,-75
4,COc1ccccc1N1CCN(C2CCN(C(=O)COc3cccc(C)c3)CC2)CC1.O=C(O)C(=O)O,-67.8
5,Cc1ccc(C2=NN(CCC(=O)NCc3ccc4c(c3)OCO4)C(=O)CC2)cc1,-69.7
6,O=C(/C=C/c1ccc(F)cc1)NC(=S)Nc1ccccc1,4.35
7,Cc1onc(-c2ccccc2)c1C(=O)Nc1sc2c(c1C#N)CCC2,1.63
8,COC(=O)C1=C(C(=O)OC)[C@@H]2N(C)c3ccc(OC)cc3[C@@]23C[C@@H](C(=O)OC)N(C(=O)C2CCC2)C3=N1,-50
9,CCCCNCCCOc1ccc(C)cc1Br.O=C(O)C(=O)O,-35
10,COc1cc2c(C(=O)N3CCN(C)CC3)c(CSc3ccccc3)n(C)c2cc1Br,-74
11,O=C(CN(C(=O)CNC(=O)c1ccco1)c1ccc(Cl)c(Cl)c1)NC1CCCCC1,-27.2
12,S=C(c1ccc(-c2cccc(Cl)c2)o1)N1CCOCC1,2.46
13,O=Cc1ccc2noc(-c3ccc(Cl)cc3)c2c1,-1.22
14,COC(=O)c1ccc(NC(=O)c2ccc3nsnc3c2)cc1,4.15
15,O=C(CO/N=C/c1ccc(OC(F)F)cc1)NC1CCCC1,-49
16,O=C(NCCN1CCOCC1)c1cc2sccc2n1Cc1ccc(Cl)cc1,-59.9
17,CN1CCN(CCCNC(=O)c2ccc(CS(=O)(=O)c3ccc(Br)cc3)o2)CC1,-10.3
18,COc1ccc(/C=C/C(=O)NC(=S)NNC(=O)c2ccco2)cc1,13.8
19,CN1CCN(C(=O)CNC(=O)Cc2ccc(Cl)cc2)CC1,5.31
20,Cc1ccc(CNC(=O)c2cc(S(=O)(=O)N3CCOCC3)cn2C)cc1,-12.5
21,COc1ccccc1NC(=S)N1CCC(C(=O)c2ccc(F)cc2)CC1,-22.7
22,O=C(NCCNC(=O)c1ccccn1)c1cccc(F)c1,23.7
23,O=C(COc1ccc(F)c(Cl)c1)N1CCN(c2ccccn2)CC1,-55.3
24,CCc1cc(C(c2ccccc2OC)N2CCOCC2)c(NC(=O)c2ccccc2)s1 (stereo not drawn),21.3

row,Compound,"hERG current change (%, negative = inhibition) at 10uM [%]"
1,Cc1cc(C(F)(F)F)nc(SCc2ccc(C(=O)O)o2)n1,-2.51
2,CCOc1ccccc1NC(=O)C(NCC1CCCCC1)c1ccccc1 (stereo not drawn),16.9
3,Fc1ccc(C2c3cccn3CCN2C(=S)Nc2cccc(F)c2)cc1 (stereo not drawn),6.02
4,O=C(NCCc1ccccc1)C(=O)Nc1ccc([N+](=O)[O-])cc1,-2.37
5,Cc1ccccc1/C=N/n1c(-c2ccccn2)n[nH]c1=S,14.7
6,Cc1ccc(CSc2ncnc3c2cnn3-c2ccc(C)cc2)cc1,30.7
7,C=CCn1c(N2CCN(c3ccc(OC)cc3)CC2)nc2c1c(=O)[nH]c(=O)n2C,-24.6
8,O=C(NC1CCCCC1)C(c1ccco1)N(C(=O)c1csnn1)c1cccc(Cl)c1 (stereo not drawn),4.93
9,CC(OC(=O)CCC(=O)c1cccs1)C(=O)NC1CCCCC1C (stereo not drawn),-6.24
10,COc1nnc(-c2ccc(C)cc2)c2ccccc12,5.93
11,CN(Cc1cccnc1)Cc1c(C(=O)N2CCc3ccccc3C2)nc2ccc(Cl)cn12,-20.1
12,O=C(Nc1ccccc1-c1ccccc1)NC1CC2CCCC(C1)N2Cc1ccc(F)cc1 (stereo not drawn),-66.4
13,COC(=O)c1ccc(CN2CCC(n3nccc3NC(=O)C3CC3)CC2)cc1,-55.6
14,CCOC(=O)c1[nH]c2ccccc2c1NC(=O)CN(C)C,7.08
15,CCOC(=O)c1cc(S(=O)(=O)N(C)Cc2ccccc2)cn1C,-11.7
16,CCc1cccc(NC(=O)c2cccc3c2C(=O)N(CC2CCCO2)C3)c1 (stereo not drawn),-72.2
17,Cc1c(S(=O)(=O)Nc2ccc3c(c2)OCCO3)c(=O)n(C)c(=O)n1C,-10.7
18,O=C(CSc1nnc2c(Cl)cc(Cl)cn12)N1CCOCC1,-6.52
19,COC(=O)Cn1c(=NC(=O)c2ccc(Cl)s2)sc2cc(F)ccc21,20
20,c1ccc2c(c1)c1ccccc1n1c(-c3ccc4c(c3)OCO4)nnc21,3.9
21,COc1ccccc1NC(=O)c1sc2nc(-c3ccco3)ccc2c1N,1.24
22,O=C(c1ccc(F)cc1)N1CCN(c2cnn(-c3ccccc3)c(=O)c2Cl)CC1,-48.6
23,Cc1nn(-c2cc(N3CCCCCC3)ccc2[N+](=O)[O-])c(=O)c2ccccc12,6.02
24,Cc1cc(C)nc(N/C(=N\S(=O)(=O)Cc2ccccc2)Nc2cccc(Cl)c2C)n1,-3.72
